Source: PubChem (National Center for Advancing Translational Sciences (NCATS))
Lamin A splicing – changes lamin A minigene splicing in HeLa cells; Potency, µM (doses to about 46.1 µM), inactives show at the highest dose ratio change, negative = inhibition, hits mostly inhibitors; AID 1487; 200,000 compounds, 0.01% hits; HeLa LMNA splicing GFP/RFP minigene ratio, 48 h; active = well fitted inhibition curve with a large enough effect in the signal ratio, with a control signal flat, not every such curve was filed as active; inconclusive = small, poorly fitted or top-dose-only effect, or effect the other way, or a change in a side signal; the % refers to the signal ratio; note: potency is the fitted concentration of half-maximal effect
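S3 HeLa cells stably expressing lamin A-EGFP splicing minigene plus DsRed2, 600 cells/well, 48 h compound exposure at 37C. Laser-scanning cytometry; analysed as GFP (500-530 nm)/RFP (575-640 nm) total intensity ratio; 0.5% DMSO vehicle.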
HPGD block – inhibitors of human 15-hydroxyprostaglandin dehydrogenase (HPGD) | P15428 | purified HPGD, NADH fluorescence kinetic, PGE2 substrate | Potency, µM, without a hit: top-dose activity change, negative = inhibition, hits mostly inhibitors | 150,000 compounds, 4.3% hits | AID 894; note: potency is the fitted concentration of half-maximal effect
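20 nM HPGD preincubated 15 min at room temperature with compound in 50 mM Tris-HCl pH 8, 0.01% Tween 20. Started with 1 mM NAD+ and 30 uM prostaglandin E2; NADH fluorescence (360/450 nm) read 5 times over 30-s intervals, last minus first.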
PNC inhibitor – blocks assembly of the perinucleolar compartment; PC3M PTB-GFP, PNC prevalence imaging, 16 h; stronger effect = lower value; activity change (PNC), negative = inhibition, % at 10 µM; 140,000 compounds, 3.1% hits; AID 2417;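 active = readout at or below -70, meaning at least 70% loss of cells showing the perinucleolar compartment, a nuclear body marking cancer cells; inconclusive = readout between -30 and a set limit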;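 note: plate controls were DMSO wells for no effect and camptothecin positive control wells for full effect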
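Compounds are pinned in duplicate onto adhered PC3M cells stably expressing GFP-tagged PTB and incubated 16 h at 37 C. Cells are then fixed, nuclei stained with Hoechst, and PNC-positive cells counted.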
ALDH1A1 block – ALDH1A1 (human) enzyme inhibition | P00352 | Purified ALDH1A1, NADH fluorescence, propionaldehyde substrate | Potency, µM (series often up to 75.3 µM), inactives show top-dose activity, negative = inhibition, usual class: inhibitors | 220,000 compounds, 7.3% hits | AID 1030;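 note: potency is the fitted concentration of half-maximal effect; plate controls were no enzyme wells and a reference inhibitor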
Target sequence (P00352 whole entry, looked up): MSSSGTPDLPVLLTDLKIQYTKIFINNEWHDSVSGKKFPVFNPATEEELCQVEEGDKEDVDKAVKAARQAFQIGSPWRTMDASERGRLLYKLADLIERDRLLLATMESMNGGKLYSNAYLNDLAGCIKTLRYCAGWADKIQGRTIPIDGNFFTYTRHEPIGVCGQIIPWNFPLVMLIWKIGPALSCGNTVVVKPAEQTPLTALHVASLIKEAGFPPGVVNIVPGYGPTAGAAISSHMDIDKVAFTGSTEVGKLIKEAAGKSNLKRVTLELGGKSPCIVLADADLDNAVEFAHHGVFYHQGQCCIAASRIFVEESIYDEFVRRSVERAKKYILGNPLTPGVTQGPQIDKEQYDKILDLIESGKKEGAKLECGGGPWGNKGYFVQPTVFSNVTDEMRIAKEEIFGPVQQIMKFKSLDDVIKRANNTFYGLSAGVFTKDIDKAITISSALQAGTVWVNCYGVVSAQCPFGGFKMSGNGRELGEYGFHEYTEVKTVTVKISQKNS
12-hLO inh – inhibitors of human 12-lipoxygenase (ALOX12); P18054; purified 12-hLO, xylenol orange hydroperoxide absorbance; Potency, µM (highest dose often 57.1 µM), for inactives: top-dose activity change, negative = inhibition, hits mostly inhibitors; 150,000 compounds, 0.12% hits; active = well fitted inhibition curve with a large enough effect; inconclusive = small, poorly fitted or top-dose-only effect; note: potency is the fitted concentration of half-maximal effect; nearly all actives have a fitted effect of over 55% in size
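Purified human 12hLO (150 nM final) was preincubated with compounds for 15 min at room temperature in 25 mM Hepes pH 7.0, 0.01% Triton X-100, then reacted with 40 uM arachidonic acid for 30 min. Hydroperoxide was detected with ferrous iron/xylenol orange.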
* marks the source's active call; other numbers are inactive results; ? = inconclusive; . = no result shown; [ ] = dose if it differs, or a comment. Shown are actives, neighbours in structure and some others; about 10% of the full set was active somewhere. Unless noted, calls come from the whole dose curve; as a rule, active = well fitted inhibition curve with a large enough effect (not every such curve was filed as active); inconclusive = small, poorly fitted or top-dose-only effect, or another doubt; inactive = no such curve, though single readings can be large or run the other way. Unless noted, % is set by controls: 0 for no effect and ±100 for the full control effect.

SMILES	Lamin A splicing	HPGD block	PNC inhibitor	ALDH1A1 block	12-hLO inh
N#C/C(=C\c1c(N2CCOCC2)nc2ccccn2c1=O)S(=O)(=O)c1ccccc1	-2%	2µM*	1	13µM*	?
Cc1nc(NC(=O)c2ccc(F)cc2)sc1C(=O)Nc1ccc2c(c1)CCC2	3%	?	?	?	2%
NC(=S)N=Nc1c(O)n(Cc2ccc(F)cc2)c2ccccc12	-8%	.	50	1.4µM*	2%
COc1ccc(-c2nn(CCC#N)cc2/C=N/O)cc1OC	-10%[46 µM]	.	.	18µM*	.
O=C(NCc1ccc2c(c1)OCO2)c1ccc(C2SCC(=O)N2Cc2ccco2)cc1 (stereo unspecified)	-6%	?	?	7.1µM*	-22%
COc1cc2c(cc1OC)C1N(CC2)C(=O)CCC12C(=O)CCCC2=O (stereo unspecified)	.	?	.	4%	.
CCOc1ccc(CC(=O)NCCc2sc3nc(-c4ccc(F)cc4)nn3c2C)cc1	11%[46 µM]	.	.	.	.
C=CCC(C)(O)c1ccccc1 (stereo unspecified)	.	-14%	.	4%	.
O=c1c(N2CCc3ccccc3C2)csc2ccc(Cl)cc12	-25%[46 µM]	.	.	.	.
Cc1cc(C)c(S(=O)(=O)Nc2ccc3c4c(cccc24)CC3)c(C)c1	?	-13%	-88*	?	-15%
CCOc1ccccc1-c1nn2c(Cc3ccccc3)nnc2s1	6%	?	12	?	-10%
CCOc1ncccc1C(=O)Nc1cccc(-c2nnc3n2CCCCC3)c1	?	.	.	-12%	.
O=C(O/N=C1/CCSc2ccccc21)c1ccccc1	11%[0.0737 µM]	18µM*	32	19µM*	1%
CC(C)OCCCNC(=O)CN1C(=O)CSc2ccc(S(=O)(=O)N3CCCCC3)cc21	6%[46 µM]	.	.	.	.
CCCOc1ccc(/C(O)=C2\C(=O)C(=O)N(CCCOC)C23C(=O)N(C)c2ccccc23)cc1 (stereo unspecified)	-5%	-15%	-106*	-7%	12%
COc1cccc([C@@H]2Oc3ccc(OC)cc3C[C@H]2OC(=O)Nc2ccc(OC(F)F)cc2)c1	.	-14%	.	-5%	.
O=C(C1CCC1)N1CCCc2cc(S(=O)(=O)N3CCN(c4cccc(Cl)c4)CC3)ccc21	3%[46 µM]	.	.	.	.
CCN(CC)S(=O)(=O)c1ccc(N2CCOCC2)c(NS(=O)(=O)c2ccc(C)cc2)c1	?	-22%	9	2.2µM*	-1%
COC(=O)C/C=C\[C@H](C)[C@@H](OC)c1ccccc1Br	.	.	.	-4%[13.5 µM]	.
CC(=O)N1CCC(=NNS(=O)(=O)c2cccc([N+](=O)[O-])c2)CC1	11%	-14%	-2	11µM*	-7%
O=C(Nc1ccc(N2CCCC2)c(Cl)c1)c1ccc([N+](=O)[O-])o1	.	.	.	3.5µM*	.
CC(N)(Cc1ccc(O)c(O)c1)C(=O)O (stereo unspecified)	-18%	10µM*	.	2.2µM*	.
O=C(/C=C/C(=O)Oc1ccccc1C(=O)O)Oc1ccccc1C(=O)O	3%	?	.	-9%	3%
Cc1cc(C)c(S(=O)(=O)Nc2ccc(O)cc2)c(C)c1	2%	-7%	?	1%	-5%
CCC(=O)Nc1ccc2c(c1)C(=O)c1ccccc1C2=O	8%	-10%	5	7.9µM*	-4%
SMILES	Lamin A splicing	HPGD block	PNC inhibitor	ALDH1A1 block	12-hLO inh
CCOC(=O)c1c(C)oc2ncnc(Nc3ccc(OCC)cc3)c12	-1%[46 µM]	.	.	.	.
COC(=O)c1nnn(-c2nonc2N)c1CSc1ccccn1	7%	-1%	?	?	-1%
COC(=O)c1ccc(CCc2cc(O)ccc2O)cc1	.	0.4µM*	.	0.63µM*	3.5µM*
CC(C)NC[C@@H](O)COc1ccc(COCCOC(C)C)cc1	?	-1%	.	-4%	-2%
Cc1cccc(CSc2nc3c(c(=O)[nH]2)CCC3)c1	-25%[46 µM]	.	.	8%	.
CCOC(=O)c1c(NC(=O)c2ccoc2C)sc(C(=O)N(C)C)c1C	-2%	?	-13	20µM*	-7%
CCc1ccc(CNC(=O)C2CCN(C(=O)N3CC(CC)Oc4ccc(C)cc43)CC2)cc1 (stereo unspecified)	2%[46 µM]	.	.	.	.
O=c1c(N2CCOCC2)nsnc1N1CCOCC1	-5%	.	?	25µM*	-7%
C=CCNc1ncnc2c1cnn2-c1ccc(C)cc1C	-20%	14µM*	6	0%	-11%
Cc1cc(C)n(C(C)CC(=O)Nc2cccc(C(F)(F)F)c2)n1 (stereo unspecified)	-7%[46 µM]	.	.	.	.
NS(=O)(=O)c1ccc(NC(=O)C2COc3ccccc3O2)cc1 (stereo unspecified)	-3%	-3%	-6	11%	3%
COc1ccc(OCCCC(=O)Nc2ccc3c(c2)OCCO3)cc1	2%	-20%	-20	22µM*	5%
CS(=O)(=O)c1ccc(C(=O)Nc2ccc(N3CCOCC3)cc2)c(Cl)c1	32%[46 µM]	.	.	14%	.
O=C1C2CCCN2C(c2ccccc2)N1c1ccc(Cl)cc1 (stereo unspecified)	?	4%	?	3%	0%
Cc1cccc(-c2noc(CCC(=O)NCc3ccco3)n2)c1	3%	-21%	-25	1%	-2%
c1ccc(C[n+]2csc3ccccc32)cc1	7%	14µM*	32	2.2µM*	-11%
CCCc1[nH]n(-c2ccc([N+](=O)[O-])cc2)c(=O)c1C=NCCc1ccc(OC)c(OC)c1	.	.	.	1.8µM*	.
C/C(CCc1oc2ccc(Br)cc2c1-c1ccc(C)o1)=N/O	?	20µM*	56	?	-13%
C[C@@H]1C(c2cccc(Cl)c2)=NN(c2ccc(Br)cc2)[C@H]1C(=O)N1CCOC1=O	.	?	.	?	-2%[0.00818 µM]
O=C(CSCc1ccccc1)Nc1ccc2c(c1)OCO2	-7%	-18%	280	-6%	-8%
Cc1ccc(C2C(C(N)=S)=C(N)OC3=C2C(=O)CC(C)(C)C3)cc1 (stereo unspecified)	-3%	-11%	?	14µM*	-19%
Nc1ncnc2c1ncn2Cc1ccccc1	.	.	.	9%	.
CN(C)c1ccnc2sc3c(SCc4ccc(Cl)cc4)ncnc3c12	-3%	16µM*	21	1%	-3%
N#Cc1ccc(C(=O)NCc2ccc3c(c2)CCN3C(=O)c2ccc(F)cc2)cc1	-19%[46 µM]	.	.	.	.
CCOC(=O)C1CCCN(C(=O)c2ccc(Cl)cc2)C1 (stereo unspecified)	20%[9.22 µM]	.	.	-7%	.
N#Cc1c(-c2ccc(Br)cc2)nc2n(c1=O)CCCS2	0%	28µM*	?	35µM*	-2%
CCN(CC)C(=O)c1ccc2nc(-c3ccccc3)c(-c3ccccc3)nc2c1	-12%	?	?	?	-2%
Cc1cc2ccccc2c[n+]1CC(O)C[n+]1cc2ccccc2cc1C	.	-13%	.	0%[13.5 µM]	9%[11.4 µM]
